Measurements reported in PubChem BioAssay AID1076 (NMMLSC, 2008).
The source made the active and inactive calls.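 The calls were made as follows: active = cell event count below 40, meaning activity score above 60 where score is 100 minus count; inactive = the rest.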

Assay: LNCaP cell loss by flow event count, confirmation, cytotoxicity control for prostate differentiation activator project, single point (AID 1076);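 also: counts scatter-gated live cells after medium removal discards detached dead cells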
Settings: flow cytometry event count, 4 d, stronger effect = lower value

Row | Compound | cell event count (at 100 µM) | cell event count (event count, at 10 µM)
1 | COc1ccc(-c2oc3ncn(CCN4CCOCC4)c(=N)c3c2-c2ccc(OC)cc2)cc1 | 26 (inactive) | 237
2 | O=C(C1CCN(S(=O)(=O)c2cccc3nsnc23)CC1)N1CC=C(c2ccccc2)CC1 | 27 (inactive) | 258
3 | O=C(NC1CCCC1)C1CCN(S(=O)(=O)c2cccc3cccnc23)CC1 | 371 (inactive) | 182
4 | Cc1ccc2c(c1)c1c(n2CC(O)Cn2c(C)nc3ccccc32)/C(=N\O)CCC1 (configuration not stated) | 16 (inactive) | 454
5 | CCN(CC)CCCNC(=O)c1cc(-c2ccc(Cl)c(Cl)c2)on1 | 22 (inactive) | 165
6 | C=CCn1c(=N)n(CC(O)COc2ccc(OC)cc2)c2ccccc21 (configuration not stated) | 37 (inactive) | 126
7 | COc1ccc(CC(=O)Nc2ccc(-c3nnc(-c4ccc(C)cc4)o3)cc2)cc1 | 24 (inactive) | 112
8 | CCOC(=O)C1CCCN(C(=O)Cn2cccc2C(=O)c2ccccc2)C1 (configuration not stated) | 201 (inactive) | 166
9 | Cn1nc(-c2ccc(Cl)cc2)c2cc(C(=O)NCCCN3CCOCC3)sc21 | 33 (inactive) | 184
10 | CCc1nn(C(C)C(=O)N2CCc3ccccc3C2)c(=O)c2cc3occc3n12 (configuration not stated) | 91 (inactive) | 123
11 | CC1CCCCN1CCNC(=O)c1ccc2c(=O)n(CCc3ccccc3)c(=O)[nH]c2c1 (configuration not stated) | 168 (inactive) | 184
12 | Cc1nc2nc(C)c(CCC(=O)NCCCN3CCN(c4cccc(Cl)c4)CC3)c(C)n2n1 | 43 (inactive) | 61
13 | CC(=O)c1cccc(NC2c3ccccc3C(=O)N2Cc2ccc3c(c2)OCO3)c1 (configuration not stated) | 121 (inactive) | 281
14 | Cc1cc(=O)n2nc(N3CCCC(C(=O)NCc4ccco4)C3)sc2n1 (configuration not stated) | 325 (inactive) | 102
15 | COc1ccc(C(CC(=O)O)NC(=O)Cc2ccccc2)cc1 (configuration not stated) | 186 (inactive) | 66.5
16 | COC(=O)c1ccc2c(=O)n(Cc3ccco3)c(SCC(=O)Nc3ccc(C)c(Cl)c3)nc2c1 | 138 (inactive) | 146
17 | O=C1CCCc2c1cc(C(=O)NC1CCSC1=O)c(=O)n2-c1ccccc1 (configuration not stated) | 253 (inactive) | 155
18 | Cc1oc(-c2ccccc2F)nc1CN1CCC(C(=O)NCc2ccco2)CC1 | 330 (inactive) | 278
19 | O=C(Cn1cnc2ccccc2c1=O)NCCC(=O)N1CCN(c2ccccc2)CC1 | 158 (inactive) | 190
20 | CCOC(=O)N1CCN(C(=O)CN(c2cccc(C(F)(F)F)c2)S(=O)(=O)c2ccccc2)CC1 | 137 (inactive) | 395
21 | CCOC(=O)c1ccc(-c2n[nH]c(=O)c3ccccc23)cc1 | 345 (inactive) | 236

Row | Compound | cell event count (at 100 µM) | cell event count (event count, at 10 µM)
22 | C=C(C)Cn1c(-c2ccccc2)nc2ccccc21 | 16 (inactive) | 106
23 | Cc1cc(N2C(=O)C3C4C=CC(C4)C3C2=O)ccc1Br (configuration not stated) | 272 (inactive) | 69.5
24 | COCCCN(C(=O)Nc1ccccc1)C(C)c1ccncc1 (configuration not stated) | 238 (inactive) | 387
25 | O=C(NCc1ccc(Cl)cc1)c1noc2c1CCCC2 | 311 (inactive) | 380
26 | CCOc1ccccc1NC(=O)CCC(=O)O | 239 (inactive) | 200
27 | CCN1CCN(c2cc(C)c3cc(NC(=O)c4ccc(Br)o4)ccc3n2)CC1 | 36 (inactive) | 233
28 | O=C(NCCCN1CCN(c2ccccc2F)CC1)C1CCCN(S(=O)(=O)c2cnc[nH]2)C1 (configuration not stated) | 425 (inactive) | 166
29 | CCOC(=O)c1cc2c(=O)n3ccccc3nc2n(CCCOC)c1=NC(=O)c1cccnc1 | 223 (inactive) | 144
30 | Cc1cc(C)c2c(=O)n(CC(=O)NCCCN3CCN(c4ccccc4F)CC3)sc2n1 | 15 (inactive) | 216
31 | CN1C(=O)c2ccc(S(=O)(=O)c3ccc(C(=O)O)cc3)cc2C1=O | 195 (inactive) | 166
32 | Cc1cc(=O)oc(C)c1C(=O)NCCCN1CCN(c2ccccc2F)CC1 | 232 (inactive) | 308
33 | CCC(C)NC(=O)c1cn(C)c(=O)c2cc(OC)c(OC)cc12 (configuration not stated) | 386 (inactive) | 302
34 | Cn1c(=O)cc(OCC(=O)NCCCN2CCN(c3cccc(Cl)c3)CC2)c2ccccc21 | 10 (inactive) | 280
35 | COc1cc2c(C(=O)NCCCN3CCN(c4cccc(Cl)c4)CC3)cn(C)c(=O)c2cc1OC | 15 (inactive) | 230
36 | CCN1CCCC1CNC(=O)c1cc2c(-c3cccc(OC)c3)nn(C)c2s1 (configuration not stated) | 25 (inactive) | 81.5
37 | CCc1ccc(-c2nc(CN3CCC(C(=O)NCc4ccco4)CC3)c(C)o2)cc1 | 25 (inactive) | 172
38 | Cc1cc2c(=O)n(CC(=O)N3CCN(c4ccccc4)CC3)cnc2s1 | 184 (inactive) | 170
39 | O=C(Nc1nc(-c2ccccc2)cs1)C1CCCCN1S(=O)(=O)c1ccccc1 (configuration not stated) | 234 (inactive) | 210
40 | CN(CCNC(=O)C1CC(=O)N(c2ccc(F)c(Cl)c2)C1)Cc1ccccc1 (configuration not stated) | 79 (inactive) | 202
41 | Cc1cccc(OCCn2c(=O)n(C)c3ccccc32)c1 | 15 (inactive) | 136
42 | Cc1ccc(Cn2ccc(NC(=O)c3cc(-c4ccc(Br)cc4)on3)n2)cc1 | 257 (inactive) | 132

Row | Compound | cell event count (at 100 µM) | cell event count (event count, at 10 µM)
43 | Cc1ccc(C)c2[nH]c(=O)c(CN(CCN3CCCC3)C(=O)Nc3cccc(Cl)c3)cc12 | 5 (inactive) | 97
44 | Cn1c(C(=O)NCCN2CCN(c3ccccc3F)CC2)cc2c(=O)n(C)c3ccccc3c21 | 2 (inactive) | 194
45 | CCOC(=O)N1CCC(NC(=O)c2cc3c(-c4ccc(OC)c(OC)c4)nn(C)c3s2)CC1 | 151 (inactive) | 398
46 | O=C(COc1ccc(S(=O)(=O)N2CCCC2)cc1Cl)NC1CC1 | 355 (inactive) | 328
47 | Cn1nc(-c2ccc(Cl)cc2)c2cc(C(=O)NCCN3CCOCC3)sc21 | 10 (inactive) | 136
48 | CCOC(=O)c1[nH]c(C)c(C(=O)N2CCc3ccccc32)c1C | 13 (active) | 67
49 | O=C(Cn1c(=O)[nH]c2ccsc2c1=O)NC1CCCCCC1 | 120 (inactive) | 118
50 | O=C(CCNC(=O)Cn1ccc2ccccc2c1=O)NCCCN1CCN(c2ccccc2F)CC1 | 112 (inactive) | 126
51 | CCN1CCN(CCNC(=O)C2CCN(Cc3nc(-c4ccc(Cl)cc4)oc3C)CC2)CC1 | 38 (inactive) | 378
52 | Cc1onc(-c2ccccc2Cl)c1C(=O)N(C)C1CCCCC1 | 25 (inactive) | 188
53 | Nc1ccccc1NC(=O)c1ccccc1N | 236 (inactive) | 313
54 | CCOC(=O)N1CCN(CC(=O)Nc2cc(C)nn2-c2nc3ccccc3s2)CC1 | 259 (inactive) | 245
55 | CCN1CCCC1CNC(=O)C1CCN(Cc2nc(-c3cccc(Br)c3)oc2C)CC1 (configuration not stated) | 16 (inactive) | 78
56 | O=C(NCCCN1CCN(c2ccccc2F)CC1)C1CCN(S(=O)(=O)c2cccs2)CC1 | 44 (inactive) | 95.5
57 | CSc1nc2ccc(Nc3nc(N4CCOCC4)nc(N4CCOCC4)n3)cc2s1 | 48 (inactive) | 138
58 | Cc1nn(Cc2ccc(F)cc2)c(C)c1NC(=O)c1cc(-c2ccc3c(c2)OCO3)on1 | 105 (inactive) | 276
59 | Cn1c(=O)cc(SCC(=O)NCCCN2CCN(c3ccccc3F)CC2)c2ccccc21 | 166 (inactive) | 210
60 | CCSc1nnc(Cn2c(=O)sc3ccccc32)n1-c1ccccc1C | 249 (inactive) | 171
61 | O=C(NCCCN1CCN(c2cccc(Cl)c2)CC1)c1nc(-c2ccncc2)no1 | 166 (inactive) | 462
62 | Cc1oc(-c2cccc(Cl)c2)nc1CN1CCC(C(=O)NCC2CCCO2)CC1 (configuration not stated) | 174 (inactive) | 165
63 | CCN(CCNC(=O)C1CCCN(Cc2nc(-c3ccc(OC)cc3)oc2C)C1)c1ccccc1 (configuration not stated) | 18 (inactive) | 146

Row | Compound | cell event count (at 100 µM) | cell event count (event count, at 10 µM)
64 | CCOC(=O)N1CCC(=C2c3ccc(Cl)cc3CCc3cccnc32)CC1 | 7 (inactive) | 192
65 | CCOC(=O)c1c(C)n(C)c2ccc(OCC(O)CNC(CC)CO)cc12 (configuration not stated) | 99 (inactive) | 88.5
66 | CCOC(=O)Cn1nc(-c2ccc(Cl)cc2)cc1N | 70 (inactive) | 22
67 | c1ccc(CSc2nnc(-c3cccs3)n2Cc2ccco2)cc1 | 55 (inactive) | 122
68 | O=C(CSc1nc2sc3c(c2c(=O)n1-c1ccccc1)CCCC3)NCc1ccco1 | 25 (inactive) | 104
69 | C=CCn1cc(C(=O)N2CCN(C)CC2)c(=O)c2cc(S(=O)(=O)N3CCCC3)ccc21 | 168 (inactive) | 118
70 | COc1ccc(-c2cc(C(F)(F)F)nc(N3CCN(C)CC3)n2)cc1 | 4 (inactive) | 102
71 | CCOC(=O)N1CCC(NC(=O)c2cc3c(-c4cccc(OC)c4)nn(C)c3s2)CC1 | 142 (inactive) | 300
72 | Cn1c(C(=O)NCCCN2CCN(c3ccccc3F)CC2)cc2c(=O)[nH]c3ccccc3c21 | 3 (inactive) | 93
73 | COc1ccc(-c2cc(C(F)(F)F)nc(N3CCN(Cc4ccccc4)CC3)n2)cc1OC | 152 (inactive) | 376
74 | Cc1ccc2c(c1)NC(=O)C(CC(=O)NCCCN1CCN(c3cc(Cl)ccc3C)CC1)O2 (configuration not stated) | 6 (active) | 66
75 | Cn1c(=O)cc(OCC(=O)NCCCN2CCN(c3ccccc3F)CC2)c2ccccc21 | 227 (inactive) | 401
76 | Cc1ccc(Oc2ccc(S(=O)(=O)N3CCOCC3)cc2C(N)=O)c(-n2nc3ccccc3n2)c1 | 5 (inactive) | 126
77 | CCOc1cccc2cc(-c3cn4cc(C)ccc4n3)c(=O)oc12 | 267 (inactive) | 300
78 | COc1ccc(Cl)c(N2CCN(CCCNC(=O)Nc3ccc(C)cc3)CC2)c1 | 19 (inactive) | 128
79 | O=C1c2ccccc2C(Nc2ccc3c(c2)OCO3)N1Cc1ccc2c(c1)OCO2 (configuration not stated) | 178 (inactive) | 189
80 | Cc1ccc2c(c1)c1c(n2CC(O)CNC(CO)(CO)CO)CCCC1 (configuration not stated) | 70 (inactive) | 392
81 | CCc1ccc(-c2nc(CN3CCCC(C(=O)O)C3)c(C)o2)cc1 (configuration not stated) | 153 (inactive) | 123
